# From ChEMBL document CHEMBL3988442, “University of Dundee, Small-Polar-MMV Screening Library” (2021)
# The whole screen tested about 66,000 compounds, of which about 960 (1.5%) showed an effect of 50% or more. The sample as a whole holds a higher share of strong results than the screen did.
# System: Trypanosoma brucei
# Assay: Trypanosoma brucei 72 hour study
# Type: functional, organism-based
# Parameters: scale not given: in the data most compounds retested in dose-response had high values
smiles,measurement,setting,value
CCOc1ccccc1-c1cc(N)[nH]n1.Cl,Percent Effect,"30.3 µM, […]",-3.53%
CC(C)NC(=O)C1CN(Cc2ccc(F)cc2)CC12CCOCC2.O=C(O)C(F)(F)F (stereo not drawn),Percent Effect,"30 µM, 30.03 µM",-12.09%
CCC(C)(COc1ncccc1Cl)NCC(=O)NCC(C)C (stereo not drawn),Percent Effect,"30 µM, 30.03 µM",-31.89%
CCC1=N[C@@]2(CC[C@@H]3CN(CC4CC4)C[C@@H]32)C(=O)N1CC1CC1.O=C(O)C(F)(F)F,Percent Effect,"30 µM, 30.03 µM",-23.62%
COc1ccnc(N2CCCN(C(=O)Cc3ccc(C)s3)CC2)n1,Percent Effect,10 µM,-47.83%
Cc1cccc(CNC2CC3(CCN(CCO)CC3)c3ccccc32)n1.O=C(O)C(F)(F)F.O=C(O)C(F)(F)F (stereo not drawn),Percent Effect,"30.3 µM, […]",13.54%
Cn1ncc2c1C(COCC1CC1)CN(C(=O)c1cscn1)C2.O=C(O)C(F)(F)F (stereo not drawn),Percent Effect,"30 µM, 30.03 µM",21.88%
Cn1cc(CN2CCn3cc(CNC(=O)c4cccn4C)nc3C2)cn1.O=C(O)C(F)(F)F,Percent Effect,"30 µM, 30.03 µM",21.81%
CC(=O)N1CCCCCC1C1CCN(c2ncccc2C#N)CC1 (stereo not drawn),Percent Effect,"30.3 µM, […]",13.42%
N#Cc1cccnc1N1CCC(C2CCCCCN2C(N)=O)CC1 (stereo not drawn),Percent Effect,"30.3 µM, […]",5.33%
N#Cc1cccnc1N1CCC(C2CCCCCN2C(=O)C2CC2)CC1 (stereo not drawn),Percent Effect,"30.3 µM, […]",53.48%
Cn1cnnc1-c1ccnc(NCc2ccccc2)c1,Percent Effect,"30.3 µM, […]",5.527%
Br.Cn1nccc1CN1CCOC(c2cccc(-c3cncnc3)n2)C1 (stereo not drawn),Percent Effect,"30.3 µM, […]",-1.234%
Cn1nccc1CN1CCOC(c2ccc(-c3cncnc3)cn2)C1 (stereo not drawn),Percent Effect,"30.3 µM, […]",1.674%
Cn1nccc1CN1CCOC(c2cccc(Nc3ccccn3)n2)C1 (stereo not drawn),Percent Effect,"30.3 µM, […]",100.5%
O=C(Nc1ccc(F)c(Br)c1)N1CCCC1,Percent Effect,"30 µM, 30.03 µM",97.43%
NC(=O)c1cc(NC(=O)N2CCCCCC2)ccc1F,Percent Effect,"30 µM, 30.03 µM",-43.72%
NC(=O)c1cc(NC(=O)N2CCOCC2)ccc1F,Percent Effect,"30 µM, 30.03 µM",-9.926%
CC(C)CN1CCC2(C=C(C(=O)N(C)C)c3ccccc32)CC1.O=C(O)C(F)(F)F,Percent Effect,"30.3 µM, […]",-83.33%
Cc1ccc(CN2CCn3cc(CNC(=O)c4cnn(C)c4)nc3C2)s1.O=C(O)C(F)(F)F,Percent Effect,"30 µM, 30.03 µM",-34.09%
CC(C)C(=O)N1CCC2(CC1)COCCN2Cc1ccc(F)cc1.O=C(O)C(F)(F)F,Percent Effect,"30 µM, 30.03 µM",21.09%
Cc1cc2c(=O)n3c(nc2s1)CCN(Cc1cncn1C)CC3.Cl,Percent Effect,"30.3 µM, […]",6.762%
CCCNC(=O)CNc1cc(C#N)ccc1OCC,Percent Effect,"30 µM, 30.03 µM",58.39%
CCOc1ccc(C#N)cc1NCC(=O)OC,Percent Effect,"30.3 µM, […]",-4.293%
same,Percent Effect,"10 mM, 10 mM as filed; unlikely as a test dose",-28.98%
CCNC(=O)NC(=O)CNc1cc(C#N)ccc1OCC,Percent Effect,"30.3 µM, […]",-6.445%
same,Percent Effect,"10 mM, 10 mM as filed; unlikely as a test dose",-44.56%
CCN(CC)C(=O)Cc1csc(C(C)C)n1,Percent Effect,"30 µM, 30.03 µM",-85.89%
CC(C)c1nc(CN(C)C(=O)[C@H](N)Cc2ccc(Cl)cc2)cs1,Percent Effect,"30 µM, 30.03 µM",-3.528%
CC(C)C[C@@H](N)C(=O)N(C)Cc1csc(C(C)C)n1,Percent Effect,"30 µM, 30.03 µM",100.6%
CCN(CC(=O)NC)C(=O)Cc1csc(C(C)C)n1,Percent Effect,"30 µM, 30.03 µM",-25.08%
CC(C)c1nc(CN(C)C(=O)CCc2ccc3c(c2)OCO3)cs1,Percent Effect,"30 µM, 30.03 µM",12.36%
CNC(=O)CN(C)C(=O)Cc1csc(C(C)C)n1,Percent Effect,"30 µM, 30.03 µM",70.2%
CC(C)c1nc(CN(C)C(=O)c2ccc3c(c2)OCC(=O)N3)cs1,Percent Effect,"30 µM, 30.03 µM",17.57%
CC(C)c1nc(CN(C)C(=O)C(O)c2ccc(Cl)cc2)cs1 (stereo not drawn),Percent Effect,"30 µM, 30.03 µM",3.875%
CC(C)c1nc(CN(C)C(=O)c2ccc3c(c2)OCO3)cs1,Percent Effect,"30 µM, 30.03 µM",56.82%
Cc1cccc(CN2C(=O)CO[C@@H]3CN(C4CCOCC4)C[C@H]32)c1.O=C(O)C(F)(F)F,Percent Effect,"30 µM, 30.03 µM",-46.8%
O=C(O)C(F)(F)F.O=C(c1ccco1)N1C[C@H]2CCCN(CC3CC3)[C@H]2C1,Percent Effect,"30 µM, 30.03 µM",-18.48%
CCN(C)c1ncnc2c1CCN(Cc1ccc(F)cc1)CC2.O=C(O)C(F)(F)F.O=C(O)C(F)(F)F,Percent Effect,"30 µM, 30.03 µM",0%
CC(=O)N1CCOCC2(CN(Cc3ccc(C)o3)CCO2)C1.O=C(O)C(F)(F)F (stereo not drawn),Percent Effect,"30 µM, 30.03 µM",0.2271%
COCCCC1(CO)CCCN(CCc2ccccn2)C1 (stereo not drawn),Percent Effect,"30 µM, 30.03 µM",-19.7%
COCCC1(CO)CCCN(CCCc2ccccc2)C1 (stereo not drawn),Percent Effect,"30 µM, 30.03 µM",-35.64%
COCCCC1(CO)CCCN(CCc2ccccc2)C1 (stereo not drawn),Percent Effect,"30 µM, 30.03 µM",60.85%
COCCn1c(=O)n(C)c(=O)c2ccc(C3CCC(CN)CC3)nc21.Cl (stereo not drawn),Percent Effect,"30.3 µM, […]",8.357%
COc1cccc(CNC(Cc2cccs2)c2nc(C)c(C)s2)c1OC.Cl (stereo not drawn),Percent Effect,"30.3 µM, […]",-32.09%
CCc1ccc2nc(C)cc(C(=O)NC[C@@H]3CCNC[C@H]3O)c2c1,Percent Effect,"30 µM, 30.03 µM",-34.49%
CCc1ccc2nc(C)cc(C(=O)N[C@@H]3CNC[C@H]3O)c2c1,Percent Effect,"30 µM, 30.03 µM",-69.69%
CCc1ccc2nc(C)cc(C(=O)N[C@@H]3CCCNC3)c2c1,Percent Effect,"30 µM, 30.03 µM",86.43%
CCS(=O)(=O)N1CCCC2(COCCN(c3ccccn3)C2)C1.O=C(O)C(F)(F)F (stereo not drawn),Percent Effect,"30 µM, 30.03 µM",-23.72%
Cc1nn(C)c(Cl)c1CNCc1cccnc1N1CCOCC1.Cl,Percent Effect,"30 µM, 30.03 µM",16.35%
COC(=O)Cn1c(C)cc(=O)c2cc(F)ccc21,Percent Effect,"30.3 µM, […]",-56.52%
CC1(c2ccccc2)CCCN(Cc2cncn2C2CCCC2)C1 (stereo not drawn),Percent Effect,"30 µM, 30.03 µM",102.5%
CC1(c2ccccc2)CCCN(Cc2cncn2C2CC2)C1 (stereo not drawn),Percent Effect,"30 µM, 30.03 µM",-39.24%
COCCn1cncc1CN1CCCC(C)(c2ccccc2)C1 (stereo not drawn),Percent Effect,"30 µM, 30.03 µM",-43.69%
Cn1ccc(C(=O)N2CCCCC2c2cc(CCO)[nH]n2)n1 (stereo not drawn),Percent Effect,"30.3 µM, […]",-16.55%
O=C(Cc1cccs1)N1C[C@H]2CN(CC3CCCO3)CC[C@H]2C1.O=C(O)C(F)(F)F (stereo partly drawn),Percent Effect,"30 µM, 30.03 µM",-6.249%
COC(=O)c1cc(C(=O)N2CCOC(C)(C)C2)n(-c2ccccc2)n1,Percent Effect,"30.3 µM, […]",6.059%
Cc1nc(C)n(CC2CCCN2CC(=O)NCCc2ccsc2)n1 (stereo not drawn),Percent Effect,"30 µM, 30.03 µM",-16.47%
CN1CCN(c2ccc(S(N)(=O)=O)cc2C#N)Cc2ccccc21,Percent Effect,"30.3 µM, […]",-63.54%
CC[C@H](C)Nc1ncc(-c2ccn(C3CCN(C(C)=O)CC3)n2)cn1,Percent Effect,"30.3 µM, […]",-5.339%
CC(=O)N1CCC(n2ccc(-c3cnc(N4CCOCC4)nc3)n2)CC1,Percent Effect,"30.3 µM, […]",26%
CC(=O)N1CCC(n2ccc(-c3cnc(NCC(C)C)nc3)n2)CC1,Percent Effect,"30.3 µM, […]",77.59%
CC(C)n1c(=O)nc2n1C(=O)N(c1ccc(Br)cc1)C2,Percent Effect,"30 µM, 30.03 µM",-31.4%
N#Cc1cccc(CN2C[C@H](NC(=O)C3CC3)[C@H]3OCCC[C@H]32)c1.O=C(O)C(F)(F)F,Percent Effect,"30.3 µM, […]",-35.12%
CC(=O)N1CCCC2(CCC(=O)N2Cc2cccnc2)C1.O=C(O)C(F)(F)F (stereo not drawn),Percent Effect,"30.3 µM, […]",1.324%
COCCCN1Cc2cccc(NC(=O)c3cc(F)ccc3F)c2C1,Percent Effect,"30 µM, 30.03 µM",52.37%
COCCCN1Cc2cccc(NC(=O)c3ccccc3Cl)c2C1,Percent Effect,"30 µM, 30.03 µM",7.9%
COCCCN1Cc2cccc(NC(=O)c3cc(F)cc(F)c3)c2C1,Percent Effect,"30 µM, 30.03 µM",34.67%
CN1CCN(C2COC3(CCN(Cc4cccs4)CC3)C2)CC1.O=C(O)C(F)(F)F.O=C(O)C(F)(F)F (stereo not drawn),Percent Effect,"30.3 µM, […]",-470.3%
Cc1nc[nH]c1CN1C[C@@H]2CC[C@H](C1)N(C(=O)CCc1cccnc1)C2,Percent Effect,"30 µM, 30.03 µM",-21.46%
Cc1nc(CN2CC3(CCN(c4cnccn4)C3)CC2=O)cs1.O=C(O)C(F)(F)F (stereo not drawn),Percent Effect,"30 µM, 30.03 µM",-45.32%
Cc1[nH]/c(=N\C(=O)c2csc(NC3CC3)n2)sc1C,Percent Effect,"30 µM, 30.03 µM",66.57%
CCN(CC)C(=O)CCCNC(=O)c1csc(NC2CC2)n1,Percent Effect,"30 µM, 30.03 µM",-27.48%
Cc1cnc(NC(=O)c2csc(NC3CCCC3)n2)s1,Percent Effect,"30 µM, 30.03 µM",-9.891%
CC(C)(C)[S+]([O-])CCNC(=O)c1csc(NC2CC2)n1 (stereo not drawn),Percent Effect,"30 µM, 30.03 µM",-59.41%
CC(=O)Nc1nc(C(=O)N2CCCC(c3cc(C)[nH]n3)C2)cs1 (stereo not drawn),Percent Effect,"30 µM, 30.03 µM",16.48%
Cc1[nH]/c(=N\C(=O)c2csc(NC3CCCC3)n2)sc1C,Percent Effect,"30 µM, 30.03 µM",95.68%
O=C(O)C(F)(F)F.c1csc(CN2CCC3(CCOCC3COCC3CC3)CC2)n1 (stereo not drawn),Percent Effect,"30.3 µM, […]",-46.34%
C=C(C)CN1CCC(NC(=O)Nc2ccc(F)c(C(=O)NC)c2)CC1,Percent Effect,"30.3 µM, […]",-0.7134%
CC[C@@H]1N(Cc2ccc(F)cc2)CCC[C@]12CCC(=O)N2C.O=C(O)C(F)(F)F,Percent Effect,"30.3 µM, […]",-14.8%
O=C(O)C(F)(F)F.O=C(c1ccco1)N1CCC2(CCCN(c3ncccn3)C2)C1 (stereo not drawn),Percent Effect,"30.3 µM, […]",-37.47%
CC(=O)Nc1nc2c(s1)C1(CCN(C)CC1)Nc1ccccc1S2,Percent Effect,"30.3 µM, […]",83.23%
CC(=O)Nc1nc2c(s1)C1(CCCC1)Nc1ccccc1S2,Percent Effect,"30.3 µM, […]",-6.174%
CC(=O)Nc1nc2c(s1)C(C)(C)Nc1ccccc1S2,Percent Effect,"30.3 µM, […]",-17.63%
O=c1c(CN2CCOCC2)coc(O)c1CN1CCOCC1,Percent Effect,"30 µM, 30.03 µM",-17.25%
CN1CCN(c2ncc3c(=O)n(-c4cccc(F)c4)c(=O)[nH]c3n2)CC1,Percent Effect,"30 µM, 30.03 µM",11.72%
OC(CN1CCN(CC2CCCCC2)CC1)c1ccccc1 (stereo not drawn),Percent Effect,"30 µM, 30.03 µM",-15.73%
NC(CC1CCCC1)c1ccc(Oc2ccccc2)cc1 (stereo not drawn),Percent Effect,"30 µM, 30.03 µM",101.8%
Cl.NC(CC1CCCC1)c1ccccc1 (stereo not drawn),Percent Effect,"30 µM, 30.03 µM",-30.59%
COc1ccc(CN(Cc2cnc(N)nc2)CC2CCCO2)c(OC)c1.O=C(O)CC(O)(CC(=O)O)C(=O)O (stereo not drawn),Percent Effect,"30.3 µM, […]",5.653%
CCCc1cc(NC2CCc3nc(CC)nn3C2)n2ncnc2n1 (stereo not drawn),Percent Effect,"30 µM, 30.03 µM",-33.56%
CCCc1cc(NC2CCc3nc(C)nn3C2)n2ncnc2n1 (stereo not drawn),Percent Effect,"30 µM, 30.03 µM",-21.48%
Cc1nc2n(n1)CC(Nc1cc(C(F)(F)F)nc3ncnn13)CC2 (stereo not drawn),Percent Effect,"30 µM, 30.03 µM",53.11%
Cc1cc(NC2CCc3nc(C)nn3C2)n2ncnc2n1 (stereo not drawn),Percent Effect,"30 µM, 30.03 µM",-21.45%
CCc1nc2n(n1)CC(Nc1cc(C)nc3ncnn13)CC2 (stereo not drawn),Percent Effect,"30 µM, 30.03 µM",-89.04%
CCCc1cc(NC2CCc3ncnn3C2)n2ncnc2n1 (stereo not drawn),Percent Effect,"30 µM, 30.03 µM",104.4%
O=C(NC1CC1)[C@H]1C[C@H]2OCC[C@H]2N(Cc2ccc3ccccc3n2)C1.O=C(O)C(F)(F)F.O=C(O)C(F)(F)F,Percent Effect,"30.3 µM, […]",-259.7%
COC(=O)CCN(C)Cc1cc(Br)cs1,Percent Effect,"30 µM, 30.03 µM",-12.73%
